Counter-ions that a name gives are not always drawn. ± gives the standard deviation of the averaged measurements.

Holding throughout (experiment): growth (OD600 after 10 h); higher = more growth (less inhibition)
The test system of assay [1] is E. coli TESEC Alr+ wild-type control. The conditions noted are these: compound 0.1 mM; raw OD600 reference: median of DMSO wells 0.241, cell-free background 0.041. As to the method:
(§1)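 TESEC Mtb Alr E. coli, or the Alr+ wild-type control, in 384-well plates with Prestwick library compounds at 0.1 mM and 1% DMSO, across arabinose induction levels of 1E3 to 1E7 nM. Growth is read as OD600 after 10 h at 37 °C in triplicate biological replicates.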

Assay [2] deals with E. coli TESEC Mtb Alr. To be noted: compound 0.1 mM. The procedure: as §1
In assay [3] the test system is E. coli TESEC Mtb Asd. The conditions noted are these: compound 0.1 mM. As to the method: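 TESEC E. coli strains in which the native enzyme is deleted and replaced by arabinose-inducible Mtb Asd, DapB, CysH or TrpD, each grown in its selective medium. Strains were screened against the Prestwick library at 0.1 mM and 1% DMSO in 384-well format at low and high arabinose induction. Growth is read as OD600 after 10 h in triplicate.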

Assay [4] has as its system E. coli TESEC Mtb Alr. To be noted: compound 0.1 mM. The procedure:
(§2)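 TESEC Mtb Alr E. coli (ΔaraC ΔtolC ΔentC Δalr ΔdadX, arabinose-inducible Mtb Alr) or the Alr+ wild-type control strain, grown in defined M9-fructose medium without D-alanine in 96-well plates with Prestwick library compounds at 0.1 mM and 1% DMSO. Low Alr induction is 0.1 µM arabinose and high induction is 10 mM arabinose.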
This is another data set of the same source.

In assay [5] the test system is E. coli TESEC Alr+ wild-type control. The conditions noted are these: compound 0.1 mM; raw OD600 reference: median of DMSO wells 0.49, cell-free background 0.052. The procedure:
as §2

[6] abbreviates: arabinose 1000 nM, raw OD600 reference: median of DMSO wells 0.294, cell-free background 0.041.
The mark [7] stands for this setting: arabinose 10000 nM, raw OD600 reference: median of DMSO wells 0.264, cell-free background 0.041.
Setting [8] is: arabinose 100000 nM, raw OD600 reference: median of DMSO wells 0.201, cell-free background 0.041.
[9] abbreviates: arabinose 1000000 nM, raw OD600 reference: median of DMSO wells 0.193, cell-free background 0.041.
The mark [10] stands for this setting: arabinose 10000000 nM, raw OD600 reference: median of DMSO wells 0.146, cell-free background 0.041.
Where [11] appears, read: arabinose induction (level): High, raw OD600 reference: median of DMSO wells 0.331, cell-free background 0.041.
[12] abbreviates: arabinose induction (level): Low, raw OD600 reference: median of DMSO wells 0.417, cell-free background 0.041.
Where [13] appears, read: arabinose 100 nM, raw OD600 reference: median of DMSO wells 0.413, cell-free background 0.052.
The mark [14] stands for this setting: arabinose 10000000 nM, raw OD600 reference: median of DMSO wells […], cell-free background 0.052.

`Oc1cc(Cl)ccc1Oc1ccc(Cl)cc1Cl` [Triclosan]: the growth in assay [1] was found to be 0.0414 ± 0.0012; in assay [2] (setting [6]), 0.0413 ± 0.0016; in assay [2] (setting [7]), 0.04137 ± 0.00025; in assay [2] (setting [8]), 0.04127 ± 0.00015; in assay [2] (setting [9]) it was 0.0423 ± 0.0022; in assay [2] (setting [10]) it was 0.04107 ± 0.00021. Also, the growth amounted to 0.0494 ± 0.0062 in assay [3] (setting [11]), 0.04643 ± 0.00015 in assay [3] (setting [12]), 0.052 ± 0.0048 in assay [4] (setting [13]) and 0.054 ± 0.001 in assay [4] (setting [14]).
In the case of `C[C@]12CCC(=O)C=C1CC[C@@H]1[C@@H]2C(=O)C[C@]2(C)C(=O)CC[C@@H]12` [Adrenosterone], the growth was determined as 0.212 ± 0.0061 in assay [1]; 0.273 ± 0.015 in assay [2] (setting [6]); 0.245 ± 0.0058 in assay [2] (setting [7]); 0.163 ± 0.0036 in assay [2] (setting [8]); 0.131 ± 0.011 in assay [2] (setting [9]); 0.123 ± 0.0015 in assay [2] (setting [10]). The growth in assay [3] (setting [11]) is 0.256 ± 0.03; in assay [3] (setting [12]) it was 0.445 ± 0.023; in assay [5], 0.533 ± 0.083; in assay [4] (setting [13]), 0.406 ± 0.014; in assay [4] (setting [14]), 0.2946 ± 0.0019.
With `NC(=O)C[S+]([O-])C(c1ccccc1)c1ccccc1` (configuration not stated) [Modafinil], the growth turned out to be 0.246 ± 0.0057 in assay [1]; 0.295 ± 0.0039 in assay [2] (setting [6]); 0.255 ± 0.015 in assay [2] (setting [7]); 0.246 ± 0.021 in assay [2] (setting [8]); 0.192 ± 0.0097 in assay [2] (setting [9]); 0.148 ± 0.0039 in assay [2] (setting [10]). Moreover, the growth in assay [3] (setting [11]) stood at 0.348 ± 0.097; in assay [3] (setting [12]), 0.434 ± 0.039; in assay [4] (setting [13]) it was 0.406 ± 0.0054; in assay [4] (setting [14]) it was 0.346 ± 0.021.
For `CCN[C@@H](C)Cc1cccc(C(F)(F)F)c1` [Dexfenfluramine hydrochloride], the growth in assay [1] is 0.23 ± 0.013; in assay [2] (setting [6]), 0.315 ± 0.0066; in assay [2] (setting [7]) it was 0.261 ± 0.0059; in assay [2] (setting [8]) it was 0.232 ± 0.027; in assay [2] (setting [9]) it was 0.174 ± 0.0053; in assay [2] (setting [10]) it was 0.158 ± 0.0058. Besides, the growth worked out at 0.235 ± 0.033 in assay [3] (setting [11]), 0.335 ± 0.083 in assay [3] (setting [12]), 0.412 ± 0.0093 in assay [4] (setting [13]) and 0.351 ± 0.026 in assay [4] (setting [14]).
As to `O=C(O)CCCc1ccc(N(CCCl)CCCl)cc1` [Chlorambucil], the growth was found to be 0.2478 ± 0.002 in assay [1]; 0.296 ± 0.0033 in assay [2] (setting [6]); 0.263 ± 0.0054 in assay [2] (setting [7]); 0.206 ± 0.0083 in assay [2] (setting [8]); 0.191 ± 0.0081 in assay [2] (setting [9]); 0.135 ± 0.0069 in assay [2] (setting [10]). Moreover, the growth is 0.258 ± 0.086 in assay [3] (setting [11]), 0.288 ± 0.096 in assay [3] (setting [12]), 0.429 ± 0.0069 in assay [4] (setting [13]) and 0.326 ± 0.016 in assay [4] (setting [14]).
For `C#C[C@]1(O)CC[C@H]2[C@@H]3CCC4=CC(=O)CCC4=C3C=C[C@@]21CC` [Gestrinone], the growth in assay [1] was determined as 0.13 ± 0.0014; in assay [2] (setting [6]) it was 0.195 ± 0.02; in assay [2] (setting [7]), 0.18 ± 0.0068; in assay [2] (setting [8]), 0.173 ± 0.0028; in assay [2] (setting [9]), 0.105 ± 0.011; in assay [2] (setting [10]) it was 0.134 ± 0.0068. The growth turned out to be 0.216 ± 0.065 in assay [3] (setting [11]); 0.253 ± 0.12 in assay [3] (setting [12]); 0.287 ± 0.011 in assay [5]; 0.374 ± 0.0073 in assay [4] (setting [13]); 0.165 ± 0.03 in assay [4] (setting [14]).
Turning to `CN1[C@@H]2CC[C@H]1C[C@@H](OC(=O)[C@H](CO)c1ccccc1)C2` [Hyoscyamine (L)], the growth was 0.243 ± 0.0078 in assay [1]; 0.293 ± 0.024 in assay [2] (setting [6]); 0.272 ± 0.0055 in assay [2] (setting [7]); 0.23 ± 0.011 in assay [2] (setting [8]); 0.176 ± 0.005 in assay [2] (setting [9]); 0.158 ± 0.011 in assay [2] (setting [10]). In addition, the growth in assay [3] (setting [11]) was 0.317 ± 0.073; in assay [3] (setting [12]) it was 0.377 ± 0.074; in assay [4] (setting [13]), 0.415 ± 0.02; in assay [4] (setting [14]), 0.34 ± 0.02.
As for `S=C(NC1CCCCC1)N1CCC(c2cnc[nH]2)CC1` [Thioperamide maleate], the growth in assay [1] is 0.218 ± 0.0074; in assay [2] (setting [6]) it was 0.286 ± 0.015; in assay [2] (setting [7]), 0.257 ± 0.013; in assay [2] (setting [8]), 0.17 ± 0.016; in assay [2] (setting [9]), 0.15 ± 0.0049; in assay [2] (setting [10]) it was 0.131 ± 0.0035. The growth in assay [3] (setting [11]) came to 0.273 ± 0.013; in assay [3] (setting [12]) it was 0.495 ± 0.039; in assay [4] (setting [13]) it was 0.402 ± 0.016; in assay [4] (setting [14]) it was 0.299 ± 0.029.
Consider `COc1ccc(C(CN(C)C)C2(O)CCCCC2)cc1` (configuration not stated) [Venlafaxine], for which the growth in assay [1] was found to be 0.219 ± 0.015; in assay [2] (setting [6]), 0.301 ± 0.016; in assay [2] (setting [7]), 0.251 ± 0.01; in assay [2] (setting [8]), 0.185 ± 0.013; in assay [2] (setting [9]), 0.178 ± 0.0042; in assay [2] (setting [10]), 0.137 ± 0.0036. Further, the growth in assay [3] (setting [11]) came out at 0.436 ± 0.066; in assay [3] (setting [12]), 0.459 ± 0.032; in assay [4] (setting [13]) it was 0.415 ± 0.0048; in assay [4] (setting [14]) it was 0.338 ± 0.025.
For the compound `C[C@]12CCC(=O)C=C1C=C[C@@H]1[C@@H]2CC[C@@]2(C)[C@H]1CC[C@@]2(O)CCC(=O)O` [Canrenoic acid potassium salt], the growth amounted to 0.227 ± 0.01 in assay [1]; 0.275 ± 0.025 in assay [2] (setting [6]); 0.237 ± 0.019 in assay [2] (setting [7]); 0.16 ± 0.0057 in assay [2] (setting [8]); 0.163 ± 0.0033 in assay [2] (setting [9]); 0.15 ± 0.0017 in assay [2] (setting [10]). The growth came out at 0.214 ± 0.052 in assay [3] (setting [11]), 0.341 ± 0.03 in assay [3] (setting [12]), 0.407 ± 0.0047 in assay [4] (setting [13]) and 0.264 ± 0.011 in assay [4] (setting [14]).
In the case of `O=C(NCNC(=O)NC1C(=O)NC(=O)N1CO)NC1C(=O)NC(=O)N1CO` (configuration not stated) [Imidurea], the growth was found to be 0.231 ± 0.0035 in assay [1]; 0.2874 ± 0.0013 in assay [2] (setting [6]); 0.289 ± 0.0059 in assay [2] (setting [7]); 0.193 ± 0.036 in assay [2] (setting [8]); 0.231 ± 0.022 in assay [2] (setting [9]); 0.135 ± 0.0032 in assay [2] (setting [10]). The growth is 0.336 ± 0.057 in assay [3] (setting [11]), 0.358 ± 0.074 in assay [3] (setting [12]), 0.44 ± 0.021 in assay [4] (setting [13]) and 0.345 ± 0.012 in assay [4] (setting [14]).
For `COc1ccc2c(c1)[C@]13CCCC[C@@H]1[C@H](C2)N(C)CC3` [Dextromethorphan hydrobromide monohydrate], the growth in assay [1] worked out at 0.1976 ± 0.0013; in assay [2] (setting [6]), 0.25 ± 0.005; in assay [2] (setting [7]) it was 0.255 ± 0.0068; in assay [2] (setting [8]), 0.2 ± 0.027; in assay [2] (setting [9]) it was 0.154 ± 0.0044; in assay [2] (setting [10]), 0.142 ± 0.002. The growth is 0.168 ± 0.015 in assay [3] (setting [11]), 0.29 ± 0.045 in assay [3] (setting [12]), 0.42 ± 0.006 in assay [4] (setting [13]) and 0.355 ± 0.015 in assay [4] (setting [14]).
In the case of `COc1ccc(C(=O)N2CCCC2=O)cc1` [Aniracetam], the growth in assay [1] stood at 0.25 ± 0.0051; in assay [2] (setting [6]) it was 0.3088 ± 0.0018; in assay [2] (setting [7]), 0.246 ± 0.01; in assay [2] (setting [8]) it was 0.236 ± 0.021; in assay [2] (setting [9]), 0.172 ± 0.0084; in assay [2] (setting [10]), 0.167 ± 0.0026. Moreover, the growth turned out to be 0.235 ± 0.057 in assay [3] (setting [11]), 0.309 ± 0.058 in assay [3] (setting [12]), 0.405 ± 0.011 in assay [4] (setting [13]) and 0.343 ± 0.012 in assay [4] (setting [14]).
As for `C=CC[C@]1(O)CC[C@H]2[C@@H]3CCC4=CC(=O)CCC4=C3C=C[C@@]21C` [Altrenogest], the growth in assay [1] amounted to 0.132 ± 0.0045; in assay [2] (setting [6]) it was 0.16 ± 0.0073; in assay [2] (setting [7]), 0.167 ± 0.0079; in assay [2] (setting [8]), 0.144 ± 0.0049; in assay [2] (setting [9]), 0.0767 ± 0.0035; in assay [2] (setting [10]) it was 0.118 ± 0.005. The growth amounted to 0.148 ± 0.027 in assay [3] (setting [11]), 0.126 ± 0.021 in assay [3] (setting [12]), 0.376 ± 0.0056 in assay [4] (setting [13]) and 0.134 ± 0.011 in assay [4] (setting [14]).
